Source: PubChem (several laboratories)
Compounds with a hit are over-represented: about 3% of the library has one in this group of screens.
INS promoter inh = inhibitors of insulin promoter-driven GFP, primary screen, imaging, TRM-6 cells (human fetal islet line), eGFP reporter, cell count. reporter expression induced with tamoxifen. inhibition, % at 2 µM. actives 0.9% (n = 130,000);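 active = inhibition above the mean plus 3 SD, with well images judged a real hit on visual review, cut at about 60% in these data, passing the limit was not always enough; inconclusive = inhibition over the cutoff but images rejected on review; inactive = inhibition not above the cutoff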
Measles CPE = compounds protecting cells from measles virus cytopathic effect, primary screen, measles RdRp inhibitor project, single point, MLSMR library, absorbance; Measles virus-infected cells, CPE protection; protection (pct of control), % at 4 µM; actives 1.5% (n = 140,000); in the data active = protection mostly above about 24%, no sharp cut-off; inactive = mostly below about 26%
ROMK mod = ROMK potassium channel modulators, primary screen, cell-based, thallium flux, MLSMR library; Tet-inducible ROMK, thallium flux fluorescence; actives lie on both sides; B-score at 10 µM; actives 2% (n = 130,000); AID 1918, 2009;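 active = signal ratio slope over the read window, or its plate-corrected B-score, at least 3 SD from the plate mean, either direction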;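 note: B-score of the F/F0 ratio slope over 7 to 12 s after thallium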
Target sequence (P48048 whole entry, looked up): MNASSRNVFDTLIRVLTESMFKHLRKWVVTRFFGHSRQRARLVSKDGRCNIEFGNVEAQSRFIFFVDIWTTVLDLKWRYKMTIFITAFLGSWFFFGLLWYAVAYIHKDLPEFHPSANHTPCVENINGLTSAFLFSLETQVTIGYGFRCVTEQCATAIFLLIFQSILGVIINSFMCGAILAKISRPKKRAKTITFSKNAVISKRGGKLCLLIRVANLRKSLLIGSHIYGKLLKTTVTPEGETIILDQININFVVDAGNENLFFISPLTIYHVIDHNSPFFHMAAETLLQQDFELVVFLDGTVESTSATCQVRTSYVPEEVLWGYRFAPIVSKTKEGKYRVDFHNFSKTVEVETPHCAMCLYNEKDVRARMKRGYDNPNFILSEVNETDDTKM
sdo1 growth = growth rescue of sdo1-depleted yeast, primary screen, S. cerevisiae, bone marrow failure model; actives 0.21% (n = 140,000); AID 817, 2007; S. cerevisiae sdo1-depleted JHY4D growth rescue, OD600 30 h; active compounds read high; pdr5 snq2 efflux-pump mutant strain; z-score at 10 µM;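 active = z-score above 3 at both the 24 hr and the 30 hr optical density reads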;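 note: z-score against mean and SD of all compound wells on the same plate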
Numbers without * were called inactive.

For Cc1nnc(Sc2nc3ccccc3o2)c2ccccc12 the results were INS promoter inh 12, Measles CPE 26* and sdo1 growth -0.4.
O=C(C1CN(S(=O)(=O)c2ccccc2)CCN1S(=O)(=O)c1ccccc1)N1CCCCCC1 (configuration not stated) was read as INS promoter inh 100*, Measles CPE 4, ROMK mod -0.99 and sdo1 growth -1.4.
`Cc1nc2sccn2c1-c1csc(NCc2ccccc2)n1` gave Measles CPE 5, ROMK mod -0.0066 and sdo1 growth -0.71.
Screening Fc1ccc(CCNC(=S)Nc2ccc(F)c(Cl)c2)cc1 returned ROMK mod 0.52.
COc1cc(/C=N/OCC(=O)NC23CC4CC(CC(C4)C2)C3)ccc1OCc1ccccc1 was read as Measles CPE 49* and sdo1 growth 0.83.
For Cc1ccc(CNC(=O)CCSCCC(=O)NCc2ccc(C)cc2)cc1 the results were INS promoter inh 29, Measles CPE -1 and sdo1 growth -0.63.
Screening O=C(c1ccccc1)N1CCCC(C(=O)N2CCCCCC2)C1 (configuration not stated) returned INS promoter inh 0, Measles CPE 13, ROMK mod 0.12 and sdo1 growth -0.08.
Screening Fc1ccc(/C=N/n2c(-c3cccs3)n[nH]c2=S)cc1 returned INS promoter inh -13, Measles CPE 12 and sdo1 growth -1.7.
For Cc1ccc(C(=O)c2c[nH]c(C(=O)NCc3cccnc3)c2)cc1 the results were INS promoter inh 25, Measles CPE 28* and sdo1 growth 1.1.
`Cc1cc2c(cc1C)CSC(c1ccc3ccccc3c1O)SC2` gave INS promoter inh 63*, Measles CPE 5, ROMK mod 0.15 and sdo1 growth -1.9.
Screening O=C(Nc1ccc(Cl)cc1)c1cc2nc(-c3ccco3)cc(C(F)(F)F)n2n1 returned INS promoter inh 71*, Measles CPE 4, ROMK mod 0.23 and sdo1 growth 0.43.
Screening O=C(NCC1CCCO1)c1c(O)c2cccc3c2n(c1=O)CC3 (configuration not stated) returned INS promoter inh -54, Measles CPE 55*, ROMK mod 0.35 and sdo1 growth -1.3.
For O=C(c1ccc(Br)o1)N1CCc2ccccc21 the results were ROMK mod 0.0028.
Screening COc1ccc(-c2c3c(=O)n(C)c(=O)n(C)c3cn2Cc2cccnc2)cc1 returned INS promoter inh 73*, Measles CPE 16, ROMK mod 1.3 and sdo1 growth 0.55.
CCCOc1ccc(C(=O)NC(=S)NCc2cccnc2)cc1 was read as INS promoter inh -50, Measles CPE 2, ROMK mod -0.03 and sdo1 growth -0.81.
Screening N#C/C(=C\c1cn[nH]c1-c1ccc(Cl)cc1)C(=O)NC1CC1 returned INS promoter inh 79*, Measles CPE 14 and sdo1 growth -0.04.
COc1ccc(OCC(O)CN2CCN(c3ccccc3)CC2)cc1 (configuration not stated) was read as ROMK mod -0.34.
For CSc1nnc(-c2ccc(Cl)cc2Cl)o1 the results were INS promoter inh 11, Measles CPE 89* and sdo1 growth -0.68.
Screening CC(=O)Nc1ccc(Nc2cc(C)nc3c(-c4ccc(Cl)cc4)cnn23)cc1 returned INS promoter inh 80*, Measles CPE 21 and sdo1 growth -1.7.
FC(F)(F)c1ccc(N2CCN(c3ncnc4c3nnn4Cc3ccccc3Cl)CC2)cc1 was read as INS promoter inh 31, Measles CPE 4, ROMK mod -0.045 and sdo1 growth -0.34.
COc1ccc(C2=NN(CC(=O)Nc3cc(C)ccc3C)C(=O)CC2)cc1 was read as ROMK mod -1.4.
Screening Cc1ccc(NC(=O)Cc2noc3ccccc23)c(C)c1 returned INS promoter inh -100, Measles CPE 21*, ROMK mod 0.012 and sdo1 growth -0.06.
Screening COc1ccc(NC(C#N)c2ccccc2OCc2ccccc2)cc1 (configuration not stated) returned Measles CPE 13 and sdo1 growth 0.77.
Cc1cc(NC(=O)C2CCCN2C(=O)Nc2c(C)cccc2C)ccc1-n1cnnn1 (configuration not stated) was read as INS promoter inh 10, Measles CPE 26, ROMK mod -1.1 and sdo1 growth 0.05.
`CCSc1nnc(NC(=O)C(C)(C)C)s1` gave INS promoter inh 77*, Measles CPE 12 and sdo1 growth 0.39.
For COC(=O)c1ccc(-n2c(C)nc(=O)c(-c3ccccc3)c2C)cc1 the results were INS promoter inh 72* and sdo1 growth 1.3.
`COc1ccc(C2=NN(CN3C(=O)C(=O)c4ccccc43)C(c3ccc(OC)cc3)C2)cc1` (configuration not stated) gave INS promoter inh -71, Measles CPE 6, ROMK mod 0.23 and sdo1 growth 0.99.
`O=C(CSc1nc2ncccc2[nH]1)c1ccc2c(c1)OCO2` gave ROMK mod -0.41.
Screening O=C(N/N=C/c1ccc(-c2ccc(Cl)c(C(=O)O)c2)o1)c1cc2c(ccc3ccccc32)o1 returned ROMK mod 1.9.
`Cc1c(Cl)cccc1NC(=S)N1CCC(C(N)=O)(N2CCCCC2)CC1` gave INS promoter inh -56, Measles CPE 9, ROMK mod -0.011 and sdo1 growth -0.1.
CCSc1nc2ccccc2n1C(=O)c1ccc(S(=O)(=O)N2CCCCCC2)cc1 was read as Measles CPE 4 and sdo1 growth 1.7.
`O=C(C(c1ccccc1)c1ccccc1)N1CCC(c2nc(-c3ccccc3Cl)no2)CC1` gave INS promoter inh -350, Measles CPE 37*, ROMK mod -1.2 and sdo1 growth -1.5.
CC(=O)Nc1sc(N)nc1-c1ccccc1 was read as Measles CPE 35* and sdo1 growth 0.22.
`CCOc1ccc(N=C(C)c2ccccc2O)cc1` gave INS promoter inh 36, Measles CPE 16, ROMK mod 0.55 and sdo1 growth 1.1.
N/C(=N\OC(=O)/C=C/c1ccccc1Cl)c1ccncc1 was read as INS promoter inh 14 and ROMK mod 1.4.
`O=C(O)C1CCCN1C(=O)Nc1ccc(Cl)cc1` (configuration not stated) gave INS promoter inh 50, Measles CPE 26*, ROMK mod 0.31 and sdo1 growth 1.2.
For CC(C)OC(=O)CSc1nnc(CNc2ccc(Cl)cc2)n1Cc1ccccc1 the results were INS promoter inh 68, Measles CPE 8 and sdo1 growth -1.3.
For Cc1ccc(NC(=O)C(Nc2cccc(C)c2)c2ccccc2)cc1 (configuration not stated) the results were INS promoter inh 22, Measles CPE 12, ROMK mod 0.69 and sdo1 growth -0.9.
N#C/C(=C\C1CC2C=CC1C2)c1nc2ccccc2[nH]1 (configuration not stated) was read as INS promoter inh 79*, Measles CPE 7 and sdo1 growth -1.8.
Screening Cc1[nH]n2c(=O)c3c(nc2c1-c1ccccc1)CCC3 returned INS promoter inh 83*, Measles CPE 3 and sdo1 growth 2.5.
`CCCS(=O)(=O)N1CCC(C(=O)NCC2CCCO2)CC1` (configuration not stated) gave Measles CPE 5 and sdo1 growth -0.23.
`NC1=NC(c2ccc(F)cc2)n2c(nc3ccccc32)N1` (configuration not stated) gave Measles CPE 6, ROMK mod -2.5 and sdo1 growth 0.08.
